Data on one sequence can be found in paper PMC7862700, “An all-to-all approach to the identification of sequence-specific readers for epigenetic DNA modifications on cytosine”.

Assay in all cases: DAPPL (digital affinity profiling via proximity ligation, sequencing); 10 mM Tris-HCl pH 7.5, 50 mM NaCl, 1 mM DTT, 4% glycerol, room temperature, 30 min; GST-TFs on glutathione beads, 16-mer random dsDNA library, 0.1% formaldehyde crosslink after washing; high values mean tight binding
One experiment deals with T1, FLI1 (Homo sapiens, UniProt Q01543 1-452).
T1 sequence: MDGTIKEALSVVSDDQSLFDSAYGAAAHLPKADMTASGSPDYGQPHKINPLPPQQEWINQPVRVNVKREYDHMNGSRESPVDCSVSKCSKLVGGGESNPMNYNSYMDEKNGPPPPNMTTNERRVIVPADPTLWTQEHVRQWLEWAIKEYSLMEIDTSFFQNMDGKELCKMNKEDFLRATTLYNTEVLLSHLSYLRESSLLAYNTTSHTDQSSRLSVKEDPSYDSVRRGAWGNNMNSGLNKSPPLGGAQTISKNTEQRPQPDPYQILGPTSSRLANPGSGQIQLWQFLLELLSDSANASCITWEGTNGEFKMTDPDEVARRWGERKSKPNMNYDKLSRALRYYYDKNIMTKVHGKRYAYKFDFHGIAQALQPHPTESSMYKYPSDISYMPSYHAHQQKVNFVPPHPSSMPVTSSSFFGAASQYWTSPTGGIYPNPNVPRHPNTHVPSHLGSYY
As to conditions: protein: recombinant; tags: N-terminal GST; dsDNA, one strand shown. A digest of the protocol:
(§1)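 The binding signal reported is, for every hexamer, its read frequency for a factor over its read frequency for the tag-only sample. Reads came from pools of yeast-expressed, GST-fused human transcription factors on glutathione beads, barcoded with DNA and mixed with that sample, which were incubated with 200 nmole of a random double-stranded 16-mer DNA library in Tris/NaCl/DTT/glycerol buffer at room temperature for 30 min. After washing, the pools were crosslinked with 0.1% formaldehyde, proximity-ligated with BsaI/T4 ligase for 1 h at 37 °C, PCR-amplified and sequenced on an Illumina NextSeq500.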

The target of another experiment is T2, ELK1 (Homo sapiens, UniProt P19419 1-428).
T2 sequence: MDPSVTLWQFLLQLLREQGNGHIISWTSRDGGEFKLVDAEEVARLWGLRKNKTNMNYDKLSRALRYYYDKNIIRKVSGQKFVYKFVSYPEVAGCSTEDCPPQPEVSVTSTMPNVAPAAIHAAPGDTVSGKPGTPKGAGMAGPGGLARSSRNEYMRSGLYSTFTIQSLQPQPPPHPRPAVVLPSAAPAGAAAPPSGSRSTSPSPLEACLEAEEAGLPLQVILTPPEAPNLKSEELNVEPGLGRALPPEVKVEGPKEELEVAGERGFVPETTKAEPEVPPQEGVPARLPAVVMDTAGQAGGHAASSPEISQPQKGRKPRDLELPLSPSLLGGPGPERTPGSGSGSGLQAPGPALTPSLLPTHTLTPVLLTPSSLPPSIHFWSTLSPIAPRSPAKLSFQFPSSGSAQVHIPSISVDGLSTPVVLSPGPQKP
The note with it: protein: recombinant; tags: N-terminal GST; dsDNA, one strand shown. A digest of the protocol: as §1

A further experiment has as its target T3, GABPA (Homo sapiens, UniProt Q06546 1-454).
T3 sequence: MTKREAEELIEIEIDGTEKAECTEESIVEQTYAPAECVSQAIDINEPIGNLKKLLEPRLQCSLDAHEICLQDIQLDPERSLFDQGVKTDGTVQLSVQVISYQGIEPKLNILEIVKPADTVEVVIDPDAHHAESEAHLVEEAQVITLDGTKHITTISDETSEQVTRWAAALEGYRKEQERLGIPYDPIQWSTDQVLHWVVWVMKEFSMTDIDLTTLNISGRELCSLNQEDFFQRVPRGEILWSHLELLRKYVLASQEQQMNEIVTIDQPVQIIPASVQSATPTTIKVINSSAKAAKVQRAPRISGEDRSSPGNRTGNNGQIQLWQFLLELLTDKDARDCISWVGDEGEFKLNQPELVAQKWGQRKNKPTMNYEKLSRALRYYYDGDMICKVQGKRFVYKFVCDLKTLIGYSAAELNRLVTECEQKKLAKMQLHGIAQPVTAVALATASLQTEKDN
The note with it: protein: recombinant; tags: N-terminal GST; dsDNA, one strand shown. A digest of the protocol: as §1

The target of another experiment is T4, ERG (Homo sapiens, UniProt P11308 1-479).
T4 sequence: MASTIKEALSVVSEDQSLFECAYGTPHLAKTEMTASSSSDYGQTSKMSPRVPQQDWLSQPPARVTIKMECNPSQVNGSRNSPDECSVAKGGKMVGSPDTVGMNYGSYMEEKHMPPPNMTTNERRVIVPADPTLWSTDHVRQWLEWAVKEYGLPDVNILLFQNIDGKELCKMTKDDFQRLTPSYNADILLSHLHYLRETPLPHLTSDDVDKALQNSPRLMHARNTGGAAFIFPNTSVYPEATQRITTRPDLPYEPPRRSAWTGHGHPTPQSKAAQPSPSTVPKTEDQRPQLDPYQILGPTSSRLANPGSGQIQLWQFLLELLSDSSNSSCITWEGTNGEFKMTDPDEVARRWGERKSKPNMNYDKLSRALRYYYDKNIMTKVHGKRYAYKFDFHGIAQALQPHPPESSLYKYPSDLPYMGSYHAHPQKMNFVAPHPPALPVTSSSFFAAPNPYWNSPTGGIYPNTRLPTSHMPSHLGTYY
The note with it: protein: recombinant; tags: N-terminal GST; dsDNA, one strand shown. The method in brief:
as §1

For a further experiment, the target named is ELF1 (Homo sapiens, UniProt P32519 1-619). The note with it: protein: recombinant; tags: N-terminal GST; dsDNA, one strand shown. A digest of the protocol:
as §1

In another experiment the target is T5, EHF (Homo sapiens, UniProt Q9NZC4 1-300).
T5 sequence: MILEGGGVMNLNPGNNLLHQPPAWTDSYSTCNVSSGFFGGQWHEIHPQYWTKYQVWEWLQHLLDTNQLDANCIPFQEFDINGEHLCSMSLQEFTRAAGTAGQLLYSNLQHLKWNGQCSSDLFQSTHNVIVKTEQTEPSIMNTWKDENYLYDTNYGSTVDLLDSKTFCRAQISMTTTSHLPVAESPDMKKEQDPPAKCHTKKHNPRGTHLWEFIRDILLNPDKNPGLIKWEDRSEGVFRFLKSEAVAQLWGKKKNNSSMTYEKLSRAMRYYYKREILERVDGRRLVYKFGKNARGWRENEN
The note with it: protein: recombinant; tags: N-terminal GST; dsDNA, one strand shown. The method in brief:
as §1

The next experiment concerns the target SPI1 (Homo sapiens, UniProt P17947 1-270). As to conditions: protein: recombinant; tags: N-terminal GST; dsDNA, one strand shown. The method in brief:
as §1

A further experiment has as its target SPIB (Homo sapiens, UniProt Q01892 1-262). The note with it: protein: recombinant; tags: N-terminal GST; dsDNA, one strand shown. The method in brief:
as §1

The target in the next experiment is T6, ELK3 (Homo sapiens, UniProt P41970 1-407).
T6 sequence: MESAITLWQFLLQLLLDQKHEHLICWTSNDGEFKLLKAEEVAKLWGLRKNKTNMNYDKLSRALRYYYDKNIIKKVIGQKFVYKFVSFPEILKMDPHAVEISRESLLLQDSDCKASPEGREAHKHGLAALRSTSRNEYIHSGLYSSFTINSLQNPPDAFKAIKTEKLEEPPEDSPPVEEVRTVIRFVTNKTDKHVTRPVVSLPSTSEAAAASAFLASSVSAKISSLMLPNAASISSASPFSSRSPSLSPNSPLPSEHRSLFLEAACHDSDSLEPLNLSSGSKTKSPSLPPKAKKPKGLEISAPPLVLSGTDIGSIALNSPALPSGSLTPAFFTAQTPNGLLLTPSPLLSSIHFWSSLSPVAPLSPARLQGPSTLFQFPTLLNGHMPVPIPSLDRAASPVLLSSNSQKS
The note with it: protein: recombinant; tags: N-terminal GST; dsDNA, one strand shown. The method in brief:
as §1

For the next experiment, the target named is T7, FEV (Homo sapiens, UniProt Q99581 1-238).
T7 sequence: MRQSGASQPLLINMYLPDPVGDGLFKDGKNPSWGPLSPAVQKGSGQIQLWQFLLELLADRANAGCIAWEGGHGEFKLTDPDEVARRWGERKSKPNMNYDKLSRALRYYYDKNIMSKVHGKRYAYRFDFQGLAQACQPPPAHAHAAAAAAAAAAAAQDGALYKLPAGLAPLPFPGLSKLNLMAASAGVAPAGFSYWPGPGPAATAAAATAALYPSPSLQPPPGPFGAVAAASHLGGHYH
As to conditions: protein: recombinant; tags: N-terminal GST; dsDNA, one strand shown. The method in brief: as §1

A further experiment concerns the target ETV5 (Homo sapiens, UniProt P41161 1-510). As to conditions: protein: recombinant; tags: N-terminal GST; dsDNA, one strand shown. The method in brief:
as §1

For another experiment, the target named is HSF1 (Homo sapiens, UniProt Q00613 1-529). As to conditions: protein: recombinant; tags: N-terminal GST; chain copies: 3; dsDNA, one strand shown. The method in brief: as §1
Sequence of HSF1 (Q00613 whole entry): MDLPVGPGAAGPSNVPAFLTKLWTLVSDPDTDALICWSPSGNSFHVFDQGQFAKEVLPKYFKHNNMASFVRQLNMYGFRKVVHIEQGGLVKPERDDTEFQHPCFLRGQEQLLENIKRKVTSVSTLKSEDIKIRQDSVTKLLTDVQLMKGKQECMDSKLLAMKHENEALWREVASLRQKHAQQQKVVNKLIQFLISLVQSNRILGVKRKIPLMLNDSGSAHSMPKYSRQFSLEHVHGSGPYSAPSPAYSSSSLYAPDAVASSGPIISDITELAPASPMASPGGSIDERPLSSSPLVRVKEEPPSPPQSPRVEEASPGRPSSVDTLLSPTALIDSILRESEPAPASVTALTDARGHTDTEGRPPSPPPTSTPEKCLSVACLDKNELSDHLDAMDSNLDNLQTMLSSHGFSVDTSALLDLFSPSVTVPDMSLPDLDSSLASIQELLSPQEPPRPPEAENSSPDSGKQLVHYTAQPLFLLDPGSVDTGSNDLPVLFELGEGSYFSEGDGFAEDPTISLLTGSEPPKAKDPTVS
For the next experiment, the target named is T8, SPIC (Homo sapiens, UniProt Q8N5J4 1-248).
T8 sequence: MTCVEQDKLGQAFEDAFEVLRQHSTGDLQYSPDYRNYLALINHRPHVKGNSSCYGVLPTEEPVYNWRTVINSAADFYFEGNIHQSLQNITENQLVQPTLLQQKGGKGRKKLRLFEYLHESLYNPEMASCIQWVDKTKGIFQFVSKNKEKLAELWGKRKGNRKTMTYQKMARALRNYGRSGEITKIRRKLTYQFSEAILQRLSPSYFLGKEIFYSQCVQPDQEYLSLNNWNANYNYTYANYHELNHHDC
As to conditions: protein: recombinant; tags: N-terminal GST; dsDNA, one strand shown. The method in brief: as §1

The target of another experiment is ELF4 (Homo sapiens, UniProt Q99607 1-663). The note with it: protein: recombinant; tags: N-terminal GST; dsDNA, one strand shown. A digest of the protocol: as §1
Sequence of ELF4 (Q99607 whole entry): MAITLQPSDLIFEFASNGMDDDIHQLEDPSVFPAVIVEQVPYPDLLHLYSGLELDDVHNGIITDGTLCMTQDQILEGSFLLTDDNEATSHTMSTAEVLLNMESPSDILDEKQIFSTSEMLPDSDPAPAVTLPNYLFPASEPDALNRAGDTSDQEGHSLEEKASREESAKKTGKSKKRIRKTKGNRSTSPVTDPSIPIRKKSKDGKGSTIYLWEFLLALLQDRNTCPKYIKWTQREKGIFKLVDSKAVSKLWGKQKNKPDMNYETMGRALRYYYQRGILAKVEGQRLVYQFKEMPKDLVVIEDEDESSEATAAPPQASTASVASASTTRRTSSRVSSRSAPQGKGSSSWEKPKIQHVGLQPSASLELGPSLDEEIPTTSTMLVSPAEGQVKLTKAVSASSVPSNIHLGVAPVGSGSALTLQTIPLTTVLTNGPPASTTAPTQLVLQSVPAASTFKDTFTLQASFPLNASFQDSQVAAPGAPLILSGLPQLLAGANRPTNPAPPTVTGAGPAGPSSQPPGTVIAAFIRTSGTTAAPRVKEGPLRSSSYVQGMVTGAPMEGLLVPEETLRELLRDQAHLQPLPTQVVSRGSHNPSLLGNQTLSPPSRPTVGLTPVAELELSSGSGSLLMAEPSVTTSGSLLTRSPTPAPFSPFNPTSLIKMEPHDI
Another experiment concerns the target T9, ELK4 (Homo sapiens, UniProt P28324-2 1-405).
T9 sequence: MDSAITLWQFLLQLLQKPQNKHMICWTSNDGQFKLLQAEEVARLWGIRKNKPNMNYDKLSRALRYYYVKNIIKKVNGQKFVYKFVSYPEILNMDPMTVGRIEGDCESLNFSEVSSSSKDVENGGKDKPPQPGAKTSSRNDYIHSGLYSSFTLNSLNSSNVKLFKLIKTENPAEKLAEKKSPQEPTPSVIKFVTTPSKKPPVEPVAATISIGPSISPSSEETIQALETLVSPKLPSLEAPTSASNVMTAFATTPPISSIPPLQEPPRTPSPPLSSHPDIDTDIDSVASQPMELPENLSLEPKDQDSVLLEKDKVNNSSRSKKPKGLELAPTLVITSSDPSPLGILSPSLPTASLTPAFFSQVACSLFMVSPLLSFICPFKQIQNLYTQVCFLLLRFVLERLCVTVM
As to conditions: protein: recombinant; tags: N-terminal GST; dsDNA, one strand shown. The method in brief:
as §1

The next experiment deals with T10, ETV2 (Homo sapiens, UniProt O00321 1-342).
T10 sequence: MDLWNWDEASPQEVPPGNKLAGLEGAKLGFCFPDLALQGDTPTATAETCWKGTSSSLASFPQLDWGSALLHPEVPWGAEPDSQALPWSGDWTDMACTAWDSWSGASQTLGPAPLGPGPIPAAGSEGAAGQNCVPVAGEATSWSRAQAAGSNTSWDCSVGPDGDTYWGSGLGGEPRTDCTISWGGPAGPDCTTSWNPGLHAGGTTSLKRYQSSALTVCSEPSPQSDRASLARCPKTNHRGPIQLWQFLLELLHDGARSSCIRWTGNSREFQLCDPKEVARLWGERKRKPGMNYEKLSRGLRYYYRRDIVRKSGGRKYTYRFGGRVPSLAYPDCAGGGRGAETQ
As to conditions: protein: recombinant; tags: N-terminal GST; dsDNA, one strand shown. A digest of the protocol:
as §1

In a further experiment the target is CRX (Homo sapiens, UniProt O43186 1-299). As to conditions: protein: recombinant; tags: N-terminal GST; dsDNA, one strand shown. The method in brief:
as §1

The next experiment concerns the target ETV1 (Homo sapiens, UniProt P50549 1-477). The note with it: protein: recombinant; tags: N-terminal GST; dsDNA, one strand shown. The method in brief:
as §1

Sequence of ETV5 (P41161 whole entry): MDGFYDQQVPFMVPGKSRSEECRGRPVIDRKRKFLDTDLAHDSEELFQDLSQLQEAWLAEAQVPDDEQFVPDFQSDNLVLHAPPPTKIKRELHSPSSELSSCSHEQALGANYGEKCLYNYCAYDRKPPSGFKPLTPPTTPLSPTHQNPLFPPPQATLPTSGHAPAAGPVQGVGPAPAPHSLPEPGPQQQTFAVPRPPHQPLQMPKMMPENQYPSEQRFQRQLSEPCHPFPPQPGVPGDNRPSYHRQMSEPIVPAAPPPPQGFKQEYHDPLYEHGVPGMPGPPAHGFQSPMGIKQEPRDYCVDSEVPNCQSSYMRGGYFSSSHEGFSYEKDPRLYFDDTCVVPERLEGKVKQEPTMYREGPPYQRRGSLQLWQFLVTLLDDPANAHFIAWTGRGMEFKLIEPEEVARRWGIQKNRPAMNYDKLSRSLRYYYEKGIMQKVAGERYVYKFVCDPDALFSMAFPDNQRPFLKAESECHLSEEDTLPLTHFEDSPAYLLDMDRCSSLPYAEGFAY
Sequence of SPIB (Q01892 whole entry): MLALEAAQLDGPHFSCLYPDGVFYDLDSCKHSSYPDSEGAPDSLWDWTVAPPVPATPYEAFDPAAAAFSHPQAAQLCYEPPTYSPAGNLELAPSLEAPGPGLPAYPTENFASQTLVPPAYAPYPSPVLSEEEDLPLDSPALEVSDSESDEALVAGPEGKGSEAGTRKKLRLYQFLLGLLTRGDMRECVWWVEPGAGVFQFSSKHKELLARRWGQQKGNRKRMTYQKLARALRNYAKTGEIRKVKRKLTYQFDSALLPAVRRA
Sequence of ETV1 (P50549 whole entry): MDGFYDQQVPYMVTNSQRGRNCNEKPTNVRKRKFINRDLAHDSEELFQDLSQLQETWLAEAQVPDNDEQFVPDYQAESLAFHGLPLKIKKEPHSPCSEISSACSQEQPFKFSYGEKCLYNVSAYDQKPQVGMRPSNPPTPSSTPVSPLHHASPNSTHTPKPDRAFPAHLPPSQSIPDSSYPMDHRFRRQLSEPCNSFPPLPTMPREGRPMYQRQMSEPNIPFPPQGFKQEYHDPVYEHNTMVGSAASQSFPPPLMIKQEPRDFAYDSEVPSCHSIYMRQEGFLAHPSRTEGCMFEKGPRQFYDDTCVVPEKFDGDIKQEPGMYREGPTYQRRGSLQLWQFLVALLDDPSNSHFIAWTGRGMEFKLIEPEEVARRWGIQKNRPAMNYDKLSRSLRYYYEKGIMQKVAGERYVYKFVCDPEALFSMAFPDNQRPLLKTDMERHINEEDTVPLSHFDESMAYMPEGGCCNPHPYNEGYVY
Sequence of ELF1 (P32519 whole entry): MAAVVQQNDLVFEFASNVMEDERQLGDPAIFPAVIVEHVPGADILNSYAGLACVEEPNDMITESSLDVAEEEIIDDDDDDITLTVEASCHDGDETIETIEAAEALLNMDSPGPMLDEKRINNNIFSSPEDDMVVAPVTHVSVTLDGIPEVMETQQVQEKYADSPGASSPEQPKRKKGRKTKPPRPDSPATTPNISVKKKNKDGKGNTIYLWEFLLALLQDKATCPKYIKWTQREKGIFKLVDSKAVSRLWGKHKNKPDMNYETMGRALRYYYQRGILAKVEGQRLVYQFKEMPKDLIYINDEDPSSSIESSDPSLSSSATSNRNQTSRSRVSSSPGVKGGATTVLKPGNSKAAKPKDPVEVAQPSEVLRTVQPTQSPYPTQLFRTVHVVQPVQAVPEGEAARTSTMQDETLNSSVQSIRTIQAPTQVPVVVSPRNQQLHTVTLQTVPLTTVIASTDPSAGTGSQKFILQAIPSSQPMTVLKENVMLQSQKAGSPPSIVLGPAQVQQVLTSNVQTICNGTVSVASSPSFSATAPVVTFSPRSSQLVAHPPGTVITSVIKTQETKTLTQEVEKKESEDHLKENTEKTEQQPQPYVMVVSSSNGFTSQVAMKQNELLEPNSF
Sequence of CRX (O43186 whole entry): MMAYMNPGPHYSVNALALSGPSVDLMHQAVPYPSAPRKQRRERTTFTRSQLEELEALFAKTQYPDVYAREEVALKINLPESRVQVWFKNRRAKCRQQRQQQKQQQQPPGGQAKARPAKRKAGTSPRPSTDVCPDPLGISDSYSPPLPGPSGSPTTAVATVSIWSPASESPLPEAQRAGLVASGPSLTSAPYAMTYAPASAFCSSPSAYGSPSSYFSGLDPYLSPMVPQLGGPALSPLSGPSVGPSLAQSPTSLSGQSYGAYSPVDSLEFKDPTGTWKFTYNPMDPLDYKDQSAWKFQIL

On to GTCTAA, for which the binding signal with FLI1 is 1.05 fold enrichment (6-mer frequency, TF over GST control); with ELK1, 1.03 fold enrichment (6-mer frequency, TF over GST control); in the experiment with GABPA, 1.14 fold enrichment (6-mer frequency, TF over GST control); in the experiment with ERG, 1.09 fold enrichment (6-mer frequency, TF over GST control); in the experiment with ELF1, 1.09 fold enrichment (6-mer frequency, TF over GST control); in the experiment with EHF, 1.02 fold enrichment (6-mer frequency, TF over GST control). Also, the binding signal is 1.08 fold enrichment (6-mer frequency, TF over GST control) with SPI1; 1.09 fold enrichment (6-mer frequency, TF over GST control) in the experiment with SPIB; 1.12 fold enrichment (6-mer frequency, TF over GST control) with ELK3; 1.03 fold enrichment (6-mer frequency, TF over GST control) with FEV; 1.01 fold enrichment (6-mer frequency, TF over GST control) with ETV5; 1.03 fold enrichment (6-mer frequency, TF over GST control) with HSF1. In addition, the binding signal was 1.11 fold enrichment (6-mer frequency, TF over GST control) with SPIC; 1.13 fold enrichment (6-mer frequency, TF over GST control) with ELF4; 1.14 fold enrichment (6-mer frequency, TF over GST control) with ELK4; 1.06 fold enrichment (6-mer frequency, TF over GST control) with ETV2; 1.33 fold enrichment (6-mer frequency, TF over GST control) with CRX; 1.11 fold enrichment (6-mer frequency, TF over GST control) in the experiment with ETV1.
